Experimental findings from PubChem BioAssay (EPA / NIEHS) are described below.

The nature of assay [1]: ATG_RORE_CIS: Attagene CIS-FACTORIAL HepG2 Assay for human RAR-related Orphan Receptor Element (RORE) (AID 2282959). Particulars: HepG2 Attagene cis-factorial RORE reporter, mRNA; actives raise or lower the signal. Summed up:
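Measured here: transcript induction of a cis-regulated reporter in HepG2 cells transiently transfected via FuGene 6. After 24 h, RNA was processed by RT-PCR and fluorescent capillary electrophoresis; DMSO defined baseline activity.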

The nature of assay [2]: ATG_Sox_CIS: Attagene CIS-FACTORIAL HepG2 Assay for human SRY-box transcription factor (SOX) (AID 2282960). Particulars: HepG2 Attagene cis-factorial SOX reporter, mRNA; actives raise or lower the signal. The method in brief:
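Using transiently transfected HepG2 cells, reporter transcription driven by cis elements was assessed 24 h after dosing. Signal was fluorescence of capillary-separated RT-PCR products, with DMSO defining baseline activity.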

Assay [3] concerns the target Transcription factor Sp1 (Homo sapiens) (UniProt P08047). In words: ATG_Sp1_CIS: Attagene CIS-FACTORIAL HepG2 Assay for human Specificity Protein 1 (Sp1) (AID 2282961). The conditions noted are these: HepG2 Sp1 cis-reporter transcription, actives raise or lower the signal. The method in brief:
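After transient transfection of HepG2 cells with cis-promoter reporter units and 24 h chemical treatment, reporter transcripts were quantified by RT-PCR and capillary electrophoresis fluorescence. Gain- and loss-of-signal fitted against DMSO.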

A short description of assay [4]: ATG_SREBP_CIS: Attagene CIS-FACTORIAL HepG2 Assay for human Sterol Regulatory Element Binding (SREBP) (AID 2282962). The conditions noted are these: HepG2 Attagene cis-factorial SREBP reporter, mRNA; actives raise or lower the signal. Summed up: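 HepG2 cells transiently transfected with multiplexed cis-promoter reporter units sensing endogenous transcription factors; reporter mRNA measured 24 h after dosing by RT-PCR, 6-FAM labeling, HpaI digestion and capillary electrophoresis. Bidirectional fit versus DMSO.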

Assay [5] concerns the target Signal transducer and activator of transcription 3 (Homo sapiens) (UniProt P40763). In words: ATG_STAT3_CIS: Attagene CIS-FACTORIAL HepG2 Assay for human Signal Transducer and Activator of Transcription 3 (STAT3) (AID 2282963). Particulars: HepG2, Attagene cis-factorial STAT3 reporter transcription; actives raise or lower the signal. The method in brief: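 Transcript-level reporter assay. HepG2 transient MRTU transfection, 24 h exposure, fluorescence detection after RT-PCR and CE; DMSO baseline.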

Assay [6] in a line: ATG_TA_CIS: Attagene CIS-FACTORIAL HepG2 Assay for human TA Basal Promoter (AID 2282964). The conditions noted are these: HepG2 Attagene CIS-factorial TA basal promoter reporter; actives raise or lower the signal. The method in brief:
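Background-control readout: TA basal promoter reporter mRNA, fitted in both directions relative to DMSO. Measured by RT-PCR and capillary electrophoresis 24 hours after treating HepG2 human liver cells transiently carrying multiplexed cis-regulated reporter constructs.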

Assay [7] in a line: ATG_TCF_b_cat_CIS: Attagene CIS-FACTORIAL HepG2 Assay for human T-Cell-Factor with beta-catenin (TCF/b-cat) (AID 2282965). Particulars: HepG2 TCF/beta-catenin cis-reporter transcription, actives raise or lower the signal. The method in brief:
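Using capillary electrophoresis as the read-out, labelled reporter cDNA fragments from transiently transfected HepG2 were sized and quantified. Exposure lasted 24 hours; activity in either direction was referenced to DMSO.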

Assay [8] is described as follows: ATG_TAL_CIS: Attagene CIS-FACTORIAL HepG2 Assay for human TAL Basal Promoter (AID 2282966).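 Note: background control endpoint measuring basal TAL promoter reporter mRNA not a specific factor.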 The conditions noted are these: HepG2 Attagene cis-factorial TAL promoter reporter; actives raise or lower the signal. The method in brief: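 HepG2 cells were transiently transfected with promoter-driven multiplexed reporter units and dosed for 24 h. Reporter mRNA was measured by RT-PCR with capillary electrophoresis fluorescence; bidirectional fits used DMSO as baseline, serving as a background control.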

Assay [9] can be described thus: ATG_TGFb_CIS: Attagene CIS-FACTORIAL HepG2 Assay for human Transforming Growth Factor (TGF) (AID 2282967). The conditions noted are these: HepG2 Attagene CIS TGFb reporter, mRNA transcription; actives raise or lower the signal. The method in brief: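 Endogenous TGFB1-linked transcription factor activity read as reporter mRNA via RT-PCR and capillary electrophoresis, 24 h after dosing transiently transfected HepG2 cells. Gain or loss of signal fitted relative to DMSO.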

Assay [10] in a line: ATG_VDRE_CIS: Attagene CIS-FACTORIAL HepG2 Assay for human Vitamin D Receptor Element (VDRE) (AID 2282968). Particulars: HepG2 VDRE cis-reporter transcription, actives raise or lower the signal. Summed up: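 RT-PCR/CE readout of reporter mRNA; HepG2, transient transfection, 24 h dosing; DMSO baseline; bidirectional analysis.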
In assay [11] the target is X-box-binding protein 1 (Homo sapiens) (UniProt P17861). In words: ATG_Xbp1_CIS: Attagene CIS-FACTORIAL HepG2 Assay for human X-box Binding Protein 1 (XBP1) (AID 2282972). Particulars: HepG2 XBP1 cis-element reporter, Attagene multiplex; actives raise or lower the signal. The method in brief: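 HepG2 cells transiently transfected with multiple cis-element reporter units report endogenous TF activity; 24 h exposure, then reporter mRNA measured by RT-PCR, 6-FAM labelling, HpaI digestion and capillary electrophoresis. Bidirectional fitting versus DMSO.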
Chain of X-box-binding protein 1 (Homo sapiens) (P17861 whole entry, looked up): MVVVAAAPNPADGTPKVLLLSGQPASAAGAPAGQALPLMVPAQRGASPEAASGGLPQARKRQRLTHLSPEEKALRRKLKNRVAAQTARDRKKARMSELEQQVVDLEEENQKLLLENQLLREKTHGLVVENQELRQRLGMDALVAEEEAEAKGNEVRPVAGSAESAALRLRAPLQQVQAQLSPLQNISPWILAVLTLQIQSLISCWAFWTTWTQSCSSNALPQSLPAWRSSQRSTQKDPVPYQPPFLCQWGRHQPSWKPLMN

The nature of assay [12]: ATG_M_19_TRANS: Attagene TRANS-FACTORIAL HepG2 Assay for M19 Transcription Factor (Internal Marker) (AID 2282974; active = hit-call score of the fitted dose curve at least 0.9, where 1 is the maximum). The conditions noted are these: HepG2 Attagene TRANS-FACTORIAL M19 internal marker reporter. The method in brief:
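Gain-of-signal in reporter mRNA, relative to DMSO, was scored from capillary electrophoresis fluorescence. HepG2 cells carried transiently transfected multiple reporter transcription units and were incubated with test chemicals for 24 h.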

Assay [13] in a line: ATG_GAL4_TRANS: Attagene TRANS-FACTORIAL HepG2 Assay for GAL4 (Internal Marker) (AID 2282976; active = hit-call score of the fitted dose curve at least 0.9, where 1 is the maximum). The conditions noted are these: HepG2 Attagene TRANS GAL4 internal marker reporter. Summed up: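 HepG2 cells transiently transfected with multiplexed GAL4-UAS reporter constructs were dosed for 24 h. Reporter mRNA was measured by RT-PCR, 6-FAM primer extension, HpaI digestion and capillary electrophoresis, and gain of signal was fitted relative to DMSO.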

The target in assay [14] is Estrogen-related receptor gamma (Homo sapiens) (UniProt P62508). As to the kind of experiment: ATG_ERRg_TRANS: Attagene TRANS-FACTORIAL HepG2 Assay for human Estrogen-Related Receptor gamma (ERRg) (AID 2282977; active = hit-call score of the fitted dose curve at least 0.9, where 1 is the maximum;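 note: hits increase reporter signal over DMSO so potencies reflect activators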). The conditions noted are these: HepG2 Attagene TRANS reporter, ERRg transactivation. The method in brief: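 Transfect HepG2 with multiple GAL4-UAS reporter transcription units; dose chemicals 24 h; isolate RNA, reverse-transcribe with oligo(dT), PCR-amplify, label with 6-FAM, digest with HpaI; size fragments by capillary electrophoresis. DMSO serves as negative control.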
Chain of Estrogen-related receptor gamma (Homo sapiens) (P62508 whole entry, looked up, the tested form may be a part): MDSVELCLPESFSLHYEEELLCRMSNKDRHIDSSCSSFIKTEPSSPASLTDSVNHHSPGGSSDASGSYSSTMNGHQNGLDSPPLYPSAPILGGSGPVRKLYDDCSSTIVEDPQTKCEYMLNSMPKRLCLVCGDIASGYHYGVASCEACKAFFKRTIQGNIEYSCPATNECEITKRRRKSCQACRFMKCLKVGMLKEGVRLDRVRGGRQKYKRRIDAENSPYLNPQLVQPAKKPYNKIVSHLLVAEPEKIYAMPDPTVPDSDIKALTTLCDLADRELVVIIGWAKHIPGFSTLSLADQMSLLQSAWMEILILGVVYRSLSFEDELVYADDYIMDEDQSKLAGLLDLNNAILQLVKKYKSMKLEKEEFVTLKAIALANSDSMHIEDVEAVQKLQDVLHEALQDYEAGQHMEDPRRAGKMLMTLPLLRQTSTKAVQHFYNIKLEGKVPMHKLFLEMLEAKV

The target in assay [15] is Glucocorticoid receptor (Homo sapiens) (UniProt P04150). In words: ATG_GR_TRANS: Attagene TRANS-FACTORIAL HepG2 Assay for human Glucocorticoid Receptor (GR) (AID 2282978; active = hit-call score of the fitted dose curve at least 0.9, where 1 is the maximum;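 note: activators score as hits since higher reporter transcript over DMSO is fitted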). Particulars: HepG2 Attagene TRANS GR reporter, mRNA transcription. The method in brief:
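HepG2 transient transfection, multiple reporter units, GAL4-UAS under NR-GAL4 chimera control. 24 h treatment. Reporter mRNA by RT-PCR/CE fluorescence, DMSO as negative control.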

Assay [16] deals with Bile acid receptor (Homo sapiens) (UniProt Q96RI1). As to the kind of experiment: ATG_FXR_TRANS: Attagene TRANS-FACTORIAL HepG2 Assay for Farnesoid X Receptor (FXR) (AID 2282979; active = hit-call score of the fitted dose curve at least 0.9, where 1 is the maximum;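 note: hits raise reporter mRNA above DMSO so AC50 marks FXR activation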). Particulars: HepG2 Attagene TRANS FXR-GAL4 reporter transcription. The method in brief: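 HepG2 cells transiently transfected with reporter constructs in which a chimeric FXR-GAL4 protein drives a GAL4-UAS reporter; 24 h compound exposure. Reporter mRNA measured by RT-PCR, FAM labelling, HpaI digestion and capillary electrophoresis; gain-of-signal versus DMSO.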
Chain of Bile acid receptor (Homo sapiens) (Q96RI1 whole entry, looked up, the tested form may be a part): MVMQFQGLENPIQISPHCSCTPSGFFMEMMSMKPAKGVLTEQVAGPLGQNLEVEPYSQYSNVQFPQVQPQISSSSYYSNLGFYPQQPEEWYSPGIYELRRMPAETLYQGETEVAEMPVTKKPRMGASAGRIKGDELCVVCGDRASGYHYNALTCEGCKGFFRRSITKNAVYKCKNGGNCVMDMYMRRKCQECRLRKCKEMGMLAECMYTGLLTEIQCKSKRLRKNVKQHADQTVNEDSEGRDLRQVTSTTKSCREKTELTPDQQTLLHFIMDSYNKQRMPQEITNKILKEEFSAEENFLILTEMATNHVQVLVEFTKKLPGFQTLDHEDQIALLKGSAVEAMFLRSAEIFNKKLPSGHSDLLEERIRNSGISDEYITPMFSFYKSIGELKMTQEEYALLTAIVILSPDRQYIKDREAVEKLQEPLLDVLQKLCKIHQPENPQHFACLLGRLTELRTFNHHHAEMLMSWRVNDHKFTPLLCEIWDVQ

Assay [17] addresses Nuclear receptor subfamily 1 group I member 3 (Homo sapiens) (UniProt Q14994). In words: ATG_CAR_TRANS: Attagene TRANS-FACTORIAL HepG2 Assay for human Constitutive Androstane Receptor (CAR) (AID 2282969; active = hit-call score of the fitted dose curve at least 0.9, where 1 is the maximum;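 note: activators raise reporter mRNA above DMSO so AC50 marks induction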). The conditions noted are these: HepG2 Attagene TRANS-FACTORIAL CAR reporter. Summed up:
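HepG2 cells transiently transfected with multiplexed GAL4-UAS reporter units expressing chimeric NR-Gal4 proteins; compound exposure 24 h. Reporter mRNA measured by RT-PCR, 6-FAM labelling, HpaI digestion and capillary electrophoresis; gain-of-signal fitted against DMSO baseline.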

Assay [18] deals with Estrogen receptor (Homo sapiens) (UniProt P03372). In words: ATG_ERa_TRANS: Attagene TRANS-FACTORIAL HepG2 Assay for human Estrogen Receptor alpha (ERa) (AID 2282970; active = hit-call score of the fitted dose curve at least 0.9, where 1 is the maximum). Particulars: HepG2 Attagene TRANS ERa GAL4 reporter, mRNA. The method in brief:
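HepG2 cells transiently transfected with multiplexed GAL4-UAS reporter units; ERa activity read via exogenous chimeric NR-Gal4 protein. After 24 hour compound exposure, reporter mRNA measured by RT-PCR with 6-FAM labelling and capillary electrophoresis; gain-of-signal fitted relative to DMSO.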

The target in assay [19] is Steroid hormone receptor ERR1 (Homo sapiens) (UniProt P11474). In words: ATG_ERRa_TRANS: Attagene TRANS-FACTORIAL HepG2 Assay for human Estrogen-Related Receptor alpha (ERRa) (AID 2282971; active = hit-call score of the fitted dose curve at least 0.9, where 1 is the maximum). The conditions noted are these: HepG2 Attagene TRANS reporter, ERRa transactivation. The method in brief:
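HepG2 cells transiently transfected with multiplexed GAL4-UAS reporter units reading chimeric ERRa-Gal4 activity; 24 h compound exposure. Reporter mRNA measured by RT-PCR, 6-FAM labelling, HpaI digest and capillary electrophoresis; gain of signal fitted versus DMSO baseline.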

Records with an inconclusive call do not appear. The source made the active and inactive calls. Rule for the calls, unless noted: active = hit-call score of the fitted dose curve at least 0.9, where 1 is the maximum; inactive = score below 0.9.

Chain of Estrogen receptor (Homo sapiens) (P03372 whole entry, looked up, the tested form may be a part): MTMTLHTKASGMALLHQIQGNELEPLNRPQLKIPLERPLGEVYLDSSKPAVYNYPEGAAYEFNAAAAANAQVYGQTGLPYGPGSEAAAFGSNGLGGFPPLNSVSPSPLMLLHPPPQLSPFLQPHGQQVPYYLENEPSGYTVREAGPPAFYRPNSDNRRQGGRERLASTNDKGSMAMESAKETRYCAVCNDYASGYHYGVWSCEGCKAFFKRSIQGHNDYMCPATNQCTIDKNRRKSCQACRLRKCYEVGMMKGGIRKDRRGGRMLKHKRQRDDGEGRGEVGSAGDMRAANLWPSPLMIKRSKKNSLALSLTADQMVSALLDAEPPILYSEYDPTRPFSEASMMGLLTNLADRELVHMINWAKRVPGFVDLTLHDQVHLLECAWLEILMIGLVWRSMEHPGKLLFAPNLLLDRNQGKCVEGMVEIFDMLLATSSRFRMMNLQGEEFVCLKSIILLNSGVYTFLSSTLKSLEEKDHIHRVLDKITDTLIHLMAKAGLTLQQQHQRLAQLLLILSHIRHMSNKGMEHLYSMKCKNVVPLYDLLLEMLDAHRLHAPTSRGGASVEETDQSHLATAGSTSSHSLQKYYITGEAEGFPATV
Chain of Glucocorticoid receptor (Homo sapiens) (P04150 whole entry, looked up, the tested form may be a part): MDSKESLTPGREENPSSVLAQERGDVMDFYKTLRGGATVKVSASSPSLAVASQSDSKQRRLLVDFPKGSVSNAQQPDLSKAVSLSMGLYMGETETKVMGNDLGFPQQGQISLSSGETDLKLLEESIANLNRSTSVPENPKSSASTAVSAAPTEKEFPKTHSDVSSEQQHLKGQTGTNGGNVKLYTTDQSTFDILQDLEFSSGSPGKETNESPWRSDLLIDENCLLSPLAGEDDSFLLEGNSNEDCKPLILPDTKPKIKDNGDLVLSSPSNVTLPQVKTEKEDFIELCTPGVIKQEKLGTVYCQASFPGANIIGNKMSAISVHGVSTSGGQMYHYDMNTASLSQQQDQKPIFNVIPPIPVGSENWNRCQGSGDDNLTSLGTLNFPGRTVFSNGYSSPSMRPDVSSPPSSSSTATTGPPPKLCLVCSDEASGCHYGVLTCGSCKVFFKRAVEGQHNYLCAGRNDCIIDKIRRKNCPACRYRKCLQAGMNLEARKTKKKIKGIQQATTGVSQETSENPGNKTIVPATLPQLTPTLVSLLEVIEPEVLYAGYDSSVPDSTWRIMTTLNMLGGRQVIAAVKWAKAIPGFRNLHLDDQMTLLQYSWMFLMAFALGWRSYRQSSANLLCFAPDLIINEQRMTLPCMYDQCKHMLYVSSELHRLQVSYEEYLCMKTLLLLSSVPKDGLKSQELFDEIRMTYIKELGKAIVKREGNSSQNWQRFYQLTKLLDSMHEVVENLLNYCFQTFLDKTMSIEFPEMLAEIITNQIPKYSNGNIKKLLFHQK
Chain of Transcription factor Sp1 (Homo sapiens) (P08047 whole entry, looked up): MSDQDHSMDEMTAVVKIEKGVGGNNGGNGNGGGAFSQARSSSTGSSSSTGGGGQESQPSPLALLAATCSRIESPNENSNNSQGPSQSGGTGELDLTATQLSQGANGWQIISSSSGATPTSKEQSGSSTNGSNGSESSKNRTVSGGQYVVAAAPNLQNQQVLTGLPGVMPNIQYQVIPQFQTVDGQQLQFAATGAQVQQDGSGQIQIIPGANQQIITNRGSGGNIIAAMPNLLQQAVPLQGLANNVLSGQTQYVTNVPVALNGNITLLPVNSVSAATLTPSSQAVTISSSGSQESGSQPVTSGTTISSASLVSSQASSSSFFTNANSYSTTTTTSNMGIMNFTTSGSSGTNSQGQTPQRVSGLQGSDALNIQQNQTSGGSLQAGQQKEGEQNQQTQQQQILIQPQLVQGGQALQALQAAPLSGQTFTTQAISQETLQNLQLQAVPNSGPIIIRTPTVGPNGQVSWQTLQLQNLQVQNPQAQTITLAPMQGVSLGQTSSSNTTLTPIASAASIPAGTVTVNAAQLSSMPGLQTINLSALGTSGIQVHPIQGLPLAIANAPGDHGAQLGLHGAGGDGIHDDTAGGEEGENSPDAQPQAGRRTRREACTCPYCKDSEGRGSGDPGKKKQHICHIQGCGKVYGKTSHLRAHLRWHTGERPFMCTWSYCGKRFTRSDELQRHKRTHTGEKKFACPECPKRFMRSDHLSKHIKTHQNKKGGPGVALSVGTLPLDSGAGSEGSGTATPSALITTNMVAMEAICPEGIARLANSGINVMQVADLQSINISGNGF
Chain of Nuclear receptor subfamily 1 group I member 3 (Homo sapiens) (Q14994 whole entry, looked up, the tested form may be a part): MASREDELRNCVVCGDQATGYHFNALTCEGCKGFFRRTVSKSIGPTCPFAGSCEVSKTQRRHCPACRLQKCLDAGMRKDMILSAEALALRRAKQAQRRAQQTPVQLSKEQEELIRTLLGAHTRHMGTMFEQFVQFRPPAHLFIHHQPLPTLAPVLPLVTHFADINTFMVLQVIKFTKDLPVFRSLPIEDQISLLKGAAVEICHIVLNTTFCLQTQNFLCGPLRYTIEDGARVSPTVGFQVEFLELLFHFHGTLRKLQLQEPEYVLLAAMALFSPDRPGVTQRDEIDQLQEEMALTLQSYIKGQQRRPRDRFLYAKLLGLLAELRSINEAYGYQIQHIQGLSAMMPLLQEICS
Chain of Signal transducer and activator of transcription 3 (Homo sapiens) (P40763 whole entry, looked up): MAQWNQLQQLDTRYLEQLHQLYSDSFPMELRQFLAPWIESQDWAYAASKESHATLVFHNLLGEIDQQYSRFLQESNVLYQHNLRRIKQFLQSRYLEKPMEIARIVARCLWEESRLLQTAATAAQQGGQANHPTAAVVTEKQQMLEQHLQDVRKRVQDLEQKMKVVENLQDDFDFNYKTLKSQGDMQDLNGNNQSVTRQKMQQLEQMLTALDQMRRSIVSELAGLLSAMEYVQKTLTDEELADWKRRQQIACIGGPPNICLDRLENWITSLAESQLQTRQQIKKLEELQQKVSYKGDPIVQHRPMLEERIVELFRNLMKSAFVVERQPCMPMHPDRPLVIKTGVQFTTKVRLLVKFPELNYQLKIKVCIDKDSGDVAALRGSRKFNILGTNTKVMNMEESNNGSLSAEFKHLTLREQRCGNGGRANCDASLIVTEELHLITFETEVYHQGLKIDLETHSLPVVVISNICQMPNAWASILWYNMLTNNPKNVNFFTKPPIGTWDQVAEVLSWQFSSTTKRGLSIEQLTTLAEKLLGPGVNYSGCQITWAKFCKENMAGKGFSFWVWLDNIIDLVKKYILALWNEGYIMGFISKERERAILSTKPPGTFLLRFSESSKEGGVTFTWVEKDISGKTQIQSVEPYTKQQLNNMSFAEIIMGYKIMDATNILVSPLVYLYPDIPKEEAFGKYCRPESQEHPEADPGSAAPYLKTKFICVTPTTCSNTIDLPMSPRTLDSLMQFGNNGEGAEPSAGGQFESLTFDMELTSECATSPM
Chain of Steroid hormone receptor ERR1 (Homo sapiens) (P11474 whole entry, looked up, the tested form may be a part): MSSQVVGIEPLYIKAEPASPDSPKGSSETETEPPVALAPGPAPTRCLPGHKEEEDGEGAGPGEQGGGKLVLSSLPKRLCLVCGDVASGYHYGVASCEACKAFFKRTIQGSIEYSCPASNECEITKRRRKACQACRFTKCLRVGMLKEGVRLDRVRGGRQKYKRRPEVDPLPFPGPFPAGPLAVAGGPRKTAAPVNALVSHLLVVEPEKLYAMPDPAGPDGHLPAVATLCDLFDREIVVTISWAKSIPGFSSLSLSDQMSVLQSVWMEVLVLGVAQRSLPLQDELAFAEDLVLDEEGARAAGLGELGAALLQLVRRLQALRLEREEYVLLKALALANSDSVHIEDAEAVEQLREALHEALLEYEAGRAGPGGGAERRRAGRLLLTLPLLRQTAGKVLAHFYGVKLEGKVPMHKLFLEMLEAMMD

As to `Brc1ccc(Br)cc1`, the molecule was classed as inactive in assay [1], in assay [2], in assay [3], in assay [4], in [5] and in assay [6]. Moreover, the molecule was classed as inactive in assay [7], in assay [8], in assay [9], in assay [10], in [11] and in assay [12]. Moreover, the molecule was called inactive in assay [13] and in assay [14].
Take `CC(C)CC(C)(c1ccc(O)cc1)c1ccc(O)cc1`: the result in [1], in assay [2], in assay [3], in assay [4], in [5] and in assay [6] was inactive. The result in assay [8], in [9] and in assay [15] was inactive. Further, the AC50 is 11.1 µM (active) in assay [7], 5.37 µM (active) in assay [10], 8.52 µM (active) in assay [11] and 7.12 µM (active) in [16].
Regarding `C=CCCl`, the molecule was classed as inactive in [1], in [2], in assay [3], in [4], in assay [5] and in assay [6]. Also, the outcome in assay [7], in [8], in assay [9], in [17], in [18] and in assay [11] was inactive. The molecule was called inactive in assay [12] and in [15].
Consider `Cc1cc(C(C)(C)c2ccc(O)c(C)c2)ccc1O`, for which the outcome in assay [1], in assay [3], in [6], in assay [8], in [9] and in assay [19] was inactive. Besides, the molecule was classed as inactive in assay [15]. In addition, the AC50 is 50 µM (active) in assay [2]; 30.3 µM (active) in assay [4]; 93.9 µM (active) in assay [5]; 41.3 µM (active) in assay [7]; 13.7 µM (active) in assay [10]; 36.4 µM (active) in assay [11]. Further, the AC50 in assay [16] is 4.72 µM (active).
As for `CCCCN(CCCC)C(=S)[S-].CCCCN(CCCC)C(=S)[S-].[Ni+2]`, the molecule was classed as inactive in [1], in assay [2], in [3], in assay [4], in assay [5] and in assay [6]. Also, the molecule was classed as inactive in assay [7], in assay [8], in assay [9], in [10], in assay [18] and in assay [11]. The outcome in assay [13] was inactive.
Regarding `Clc1ccc(C(Cl)(Cl)Cl)cn1`, the molecule was classed as inactive in assay [1], in assay [2], in assay [3], in assay [4], in [5] and in assay [6]. Besides, the outcome in [7], in assay [8], in assay [9], in [10], in assay [18] and in [11] was inactive. The molecule was classed as inactive in [15].
Regarding `CCOC(=O)CC(=O)CCl`, the result in assay [1], in assay [5], in assay [6], in assay [7] and in assay [8] was inactive. The AC50 in [2] was 26.2 µM (active); in assay [3], 23.9 µM (active); in assay [4], 26.2 µM (active); in assay [9], 36.1 µM (active); in assay [10] it was 27 µM (active); in assay [11], 23.6 µM (active).
For `Nc1nc(N)nc(Cl)n1`, the result in assay [1], in [2], in assay [3], in assay [4], in assay [5] and in [6] was inactive. For the same molecule, the call in [7], in assay [8], in [9], in assay [17], in [18] and in assay [11] was inactive. Moreover, the molecule was called inactive in assay [12] and in [13].
`CCCCS(=O)(=O)Cl`: the result in assay [1], in [2], in assay [3], in assay [4], in assay [5] and in assay [6] was inactive. Moreover, the call in assay [7], in assay [8], in [9], in [17], in assay [19] and in [11] was inactive. Besides, the outcome in assay [12], in assay [13], in assay [15] and in [16] was inactive.
